IL1B secr inh: qHTS for Inhibitors of Inflammasome Signaling: IL-1-beta AlphaLISA Primary Screen | activity change, % at 57.5 µM | hit rate 4.7% among 360,000 | THP-1 LPS/ATP IL-1B secretion, AlphaLISA, 16 h; hits give low values; in the data active means activity change below about -50%; inconclusive means mostly about -30% to -49%
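Secreted IL-1B measured by AlphaLISA bead assay after 16 h compound exposure of THP-1 cells; compounds (final up to 57.5 uM) added 1 h before LPS (250 ng/mL) and ATP (1.25 mM) stimulation; lower signal means less secretion.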
DT40 TDP1 no CPT: qHTS for Inhibitors of human tyrosyl-DNA phosphodiesterase 1 (TDP1): qHTS in cells in absence of CPT; DT40 Tdp1-/- hTDP1 cells, no CPT, ATP luminescence, 48 h; Potency, µM (top dose mostly 46.2 µM), without a hit: top-dose activity change, negative = growth inhibition, most hits filed as inhibitors; hit rate 15% among 420,000; AID 686978, 2013; further: potency means the concentration at half of the fitted maximal effect; nearly all actives have a fitted effect of over 55% in size
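Cells were dispensed at 400 per well, compounds added by pin tool, plates incubated ≥48 hr at 37 °C, then CellTiter-Glo added for 30 min at room temperature before luminescence reading. Line: DT40 Tdp1-/- complemented with hTDP1; camptothecin omitted.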
RORgamma inh: qHTS for inhibitors of ROR gamma transcriptional activity | Nuclear receptor ROR-gamma (Mus musculus), P51450 | Drosophila S2 Gal4-RORgamma UAS-luciferase reporter, 20 h | Potency, µM (doses to about 53.6 µM), inactives show top-dose activity change, negative = inhibition, most hits filed as inhibitors | hit rate 5.4% among 310,000; further: potency means the concentration at half of the fitted maximal effect; nearly all actives have a fitted effect of over 60% in size
Target sequence (P51450 whole entry, looked up, the tested form may be a part): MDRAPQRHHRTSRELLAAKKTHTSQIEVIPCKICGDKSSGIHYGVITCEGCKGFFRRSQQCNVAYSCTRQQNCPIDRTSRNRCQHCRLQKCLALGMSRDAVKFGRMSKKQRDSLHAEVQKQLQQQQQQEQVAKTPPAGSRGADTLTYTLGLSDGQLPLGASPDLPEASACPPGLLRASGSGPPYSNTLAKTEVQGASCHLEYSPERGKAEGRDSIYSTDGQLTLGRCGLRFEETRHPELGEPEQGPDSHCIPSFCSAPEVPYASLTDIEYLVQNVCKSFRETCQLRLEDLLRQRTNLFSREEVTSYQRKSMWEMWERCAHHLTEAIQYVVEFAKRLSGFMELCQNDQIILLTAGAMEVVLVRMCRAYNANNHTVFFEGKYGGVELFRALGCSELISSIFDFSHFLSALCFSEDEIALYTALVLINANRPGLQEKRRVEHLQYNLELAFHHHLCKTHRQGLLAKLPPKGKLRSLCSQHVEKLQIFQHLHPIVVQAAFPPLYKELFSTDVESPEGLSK
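Drosophila S2 cells stably expressing Gal4-DBD/mouse RORγ fusion under metallothionein promoter plus UAS-luciferase; compound 1 h, then 700 uM CuSO4 induction for 20 h at ambient temperature; inhibition read as reduced luminescence.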
ELG1 DNA repair: qHTS screen for small molecules that inhibit ELG1-dependent DNA repair in human embryonic kidney (HEK293T) cells expressing luciferase-tagged ELG1; HEK293T ELG1-luciferase reporter, luminescence, 16 h; DNA damage induced by 5-fluorouridine; hit rate 2.3% among 330,000; Potency, µM (top dose mostly 46.1 µM), for the others: top-dose activity change, negative = inhibition, hits mostly inhibitors; further: potency means the concentration at half of the fitted maximal effect; nearly all actives have a fitted effect of over 55% in size
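HEK293T cells expressing luciferase-tagged ELG1 (2,000/well) received 5-Fluorouridine plus compound or DMSO for 16 hr at 37 °C. Luciferase was read by ONE-Glo luminescence after 30 min at room temperature.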
Gal4-VP16 FLuc: VP16 counterscreen qHTS for inhibitors of ROR gamma transcriptional activity | Potency, µM (titrated, usually from 53.6 µM), without a hit: top-dose activity, negative = inhibition, most hits filed as inhibitors | Drosophila S2 Gal4-VP16 UAS-luciferase, luminescence, 20 h | hit rate 3.5% among 310,000 | AID 2546, 2010;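 further: Gal4-VP16 expression switched on by copper sulfate through the metallothionein promoter; potency means the concentration at half of the fitted maximal effect; nearly all actives have a fitted effect of over 50% in size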
DT40 TDP1 CPT: qHTS for Inhibitors of human tyrosyl-DNA phosphodiesterase 1 (TDP1): qHTS in cells in presence of CPT; chicken DT40 Tdp1-/-;hTDP1 cells + 20 nM CPT, ATP luminescence, 48 h; Potency, µM (highest dose often 46.2 µM), for the others: top-dose activity change, negative = growth inhibition, actives largely listed as inhibitors; hit rate 12% among 420,000; AID 686979, 2013; further: potency means the concentration at half of the fitted maximal effect; nearly all actives have a fitted effect of over 55% in size
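Chicken DT40 Tdp1-/- cells stably complemented with human TDP1 were seeded at 400 cells/well in medium containing 20 nM camptothecin, exposed to pin-transferred compounds, and grown at 37 °C for at least 48 hr. Viability was read as ATP luminescence.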
* hit, by the source's call; [ ] = dose if it differs, or a comment. A selection: hits, their analogues and other compounds. The true share with any hit is near 21%. Unless noted, the call rests on the fitted dose curve; in most records, active means well fitted curve in the direction sought with a large enough effect; inconclusive means small, poorly fitted or top-dose-only effect, or another doubt; inactive means no such curve, though single readings can be large; an effect the other way counts as inactive or inconclusive. On the % scale 0 is the no-effect control and ±100 the full control effect.

Screening O=C(CCS(=O)(=O)c1cc2c3c(c1)CCN3C(=O)CC2)Nc1cccc(Br)c1 returned DT40 TDP1 no CPT inconclusive and DT40 TDP1 CPT -23.6%.
O=C(CNC(=O)c1ccco1)Nc1ccc(F)cc1 was read as IL1B secr inh 2.6, DT40 TDP1 no CPT inconclusive, RORgamma inh 1.6%, ELG1 DNA repair inconclusive, Gal4-VP16 FLuc 2.4% and DT40 TDP1 CPT inconclusive.
For CCOC(=O)/C(=N\Nc1ncnc2ccccc12)c1ccc(OC)cc1 the results were IL1B secr inh 21.1, DT40 TDP1 no CPT -6.8%, RORgamma inh 7.08µM*, ELG1 DNA repair inconclusive, Gal4-VP16 FLuc 14.1µM* and DT40 TDP1 CPT -5.9%.
`O=C(CSc1nnc(C2CC2)n1C1CC1)Nc1cccc(Br)c1` gave IL1B secr inh inconclusive, DT40 TDP1 no CPT -9.6%, ELG1 DNA repair -1.6% and DT40 TDP1 CPT -11.0%.
O=C(Nc1ccccc1N1CCCCC1)c1ccc(F)c(S(=O)(=O)N2CCOCC2)c1 was read as IL1B secr inh 20.8, DT40 TDP1 no CPT 20.6µM*, ELG1 DNA repair 13µM* and DT40 TDP1 CPT 16.4µM*.
`CC1Sc2n(c3ccccc3[n+]2C)N=C1c1ccccc1` (stereo not drawn) gave IL1B secr inh -5.3, DT40 TDP1 no CPT 1.46µM*, RORgamma inh inconclusive, ELG1 DNA repair -2.5%, Gal4-VP16 FLuc inconclusive and DT40 TDP1 CPT 1.46µM*.
`Cc1ccc(NC(=O)NCc2cccnc2)cc1` gave IL1B secr inh -53.0*, DT40 TDP1 no CPT 0.4%, RORgamma inh inconclusive, ELG1 DNA repair 9.4%, Gal4-VP16 FLuc 25.6% and DT40 TDP1 CPT 1.7%.
For Cc1cc(Cn2nnc3ccccc32)c(O)c(C(C)(C)C)c1 the results were IL1B secr inh 24.7, DT40 TDP1 no CPT 16.4µM*, ELG1 DNA repair 16.8% and DT40 TDP1 CPT 16.4µM*.
For CCN(CC)C(=O)CSc1nc(OC)cc(=O)[nH]1 the results were IL1B secr inh 20.7, DT40 TDP1 no CPT 3.2%, RORgamma inh -1.7%, ELG1 DNA repair -4.7%, Gal4-VP16 FLuc -8.5% and DT40 TDP1 CPT -9.7%.
O=C(NCc1ccccc1)Nc1cccn(Cc2ccccc2Cl)c1=O was read as IL1B secr inh -23.5, DT40 TDP1 no CPT inconclusive, RORgamma inh inconclusive, ELG1 DNA repair inconclusive, Gal4-VP16 FLuc 2.4% and DT40 TDP1 CPT inconclusive.
O=C(COc1cccc2cccnc12)N/N=C/c1cccn1-c1ccc(F)cc1 was read as IL1B secr inh -88.9*, DT40 TDP1 no CPT inconclusive, RORgamma inh 17.2%, ELG1 DNA repair inconclusive, Gal4-VP16 FLuc 0.2% and DT40 TDP1 CPT inconclusive.
For COc1ccc2c(c1)CCCC21NC(=O)N(CC(=O)N2CC(C)OC(C)C2)C1=O (stereo not drawn) the results were IL1B secr inh 34.6, DT40 TDP1 no CPT 6.0%, ELG1 DNA repair 7.4% and DT40 TDP1 CPT 21.0%.
O=C1O[C@H](CN2CCOCC2)CN1/N=C\c1ccc([N+](=O)[O-])o1 was read as RORgamma inh -23.0%[16.9 µM] and Gal4-VP16 FLuc 27.1%[17 µM].
For COc1cccc(C2c3cc4c(cc3OC(NNC(N)=O)C2C)OCO4)c1O (stereo not drawn) the results were IL1B secr inh 32.8, DT40 TDP1 no CPT 4.11µM* and DT40 TDP1 CPT 4.61µM*.
`Cc1cc(-n2c(C)nc3ccccc3c2=O)ccc1NC(=O)c1cccc([N+](=O)[O-])c1` gave DT40 TDP1 no CPT 11.6µM* and DT40 TDP1 CPT 16.4µM*.

Screening data (PubChem)
